The values that follow come from PubChem BioAssay.

Experiment [1] can be described thus: StAR promoter reporter inhibitors, counter-screen for LRH-1 inverse agonist project, cell-based, luminescence, high throughput (AID 651611). As to conditions: StAR promoter luciferase reporter counterscreen, at 3.6 µM, active compounds read high. On the technique in general: The purpose of a counterscreen is to sort out artefacts and off-target activity.
The target in experiment [2] is Nuclear receptor subfamily 5 group A member 2 (Homo sapiens) (UniProt O00482). Briefly: NR5A2 activity suppression in reporter cells – cell-based, luminescence, confirmation (AID 651613; in the data active = inhibition above about 42%;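 also: HEK293T cells co-transfected with LRH-1 and StAR promoter luciferase reporter; 0% = vehicle wells and 100% = parental cells lacking receptor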). Conditions: cell-based LRH-1 luciferase reporter, inverse agonism; at 3.6 µM; active compounds read high. (A reporter such as luciferase makes a cellular process visible.)
Chain of Nuclear receptor subfamily 5 group A member 2 (Homo sapiens) (O00482 whole entry, looked up): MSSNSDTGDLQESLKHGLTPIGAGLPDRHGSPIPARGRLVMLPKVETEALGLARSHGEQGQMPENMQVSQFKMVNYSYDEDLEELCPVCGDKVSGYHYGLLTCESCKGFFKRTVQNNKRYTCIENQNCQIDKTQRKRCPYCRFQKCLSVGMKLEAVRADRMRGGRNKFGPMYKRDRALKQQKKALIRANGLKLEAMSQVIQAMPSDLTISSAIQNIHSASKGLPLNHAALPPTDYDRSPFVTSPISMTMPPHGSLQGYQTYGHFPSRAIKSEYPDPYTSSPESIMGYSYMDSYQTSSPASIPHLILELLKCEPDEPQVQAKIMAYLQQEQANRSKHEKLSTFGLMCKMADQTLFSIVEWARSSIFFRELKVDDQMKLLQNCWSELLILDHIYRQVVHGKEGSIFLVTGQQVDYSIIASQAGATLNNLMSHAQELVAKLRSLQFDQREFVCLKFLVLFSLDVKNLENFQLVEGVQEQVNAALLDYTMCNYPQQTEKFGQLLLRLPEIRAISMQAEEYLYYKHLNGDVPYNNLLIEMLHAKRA
For experiment [3], the target named is Steroidogenic factor 1 (Homo sapiens) (UniProt Q13285). The experiment in a line: inverse agonism at SF1 nuclear receptor – cell-based, luminescence, high throughput, counter-screen for LRH-1 inverse agonist project (AID 651614; in the data active = inhibition above about 44%;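 also: cells cotransfected with StAR promoter reporter and SF1 expression vector; 0% = vehicle on cells with receptor and 100% = vehicle on cells lacking receptor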). Conditions: cell-based SF1 luciferase reporter, at 3.6 µM, active compounds read high.
Chain of Steroidogenic factor 1 (Homo sapiens) (Q13285 whole entry, looked up, the tested form may be a part): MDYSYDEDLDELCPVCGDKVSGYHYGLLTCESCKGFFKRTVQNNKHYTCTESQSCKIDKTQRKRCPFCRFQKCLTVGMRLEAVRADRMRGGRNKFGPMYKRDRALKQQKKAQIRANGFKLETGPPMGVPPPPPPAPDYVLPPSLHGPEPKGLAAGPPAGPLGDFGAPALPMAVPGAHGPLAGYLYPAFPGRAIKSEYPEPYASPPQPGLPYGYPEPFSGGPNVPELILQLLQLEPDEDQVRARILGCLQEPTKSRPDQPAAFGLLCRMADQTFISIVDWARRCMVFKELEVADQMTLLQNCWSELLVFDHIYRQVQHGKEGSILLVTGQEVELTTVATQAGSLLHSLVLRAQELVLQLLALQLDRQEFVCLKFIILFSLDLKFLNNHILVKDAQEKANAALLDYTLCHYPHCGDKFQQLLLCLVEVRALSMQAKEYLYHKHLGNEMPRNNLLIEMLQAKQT
Experiment [4] in a line: compounds suppressing VP16-driven luciferase signal – cell-based, luminescence, high throughput, counter-screen for LRH-1 inverse agonist project (AID 651615; in the data active = inhibition above about 33%). Conditions: Gal4-VP16 luciferase reporter cells, at 3.6 µM, active compounds read high.

Structures are written as SMILES. Values without a mark were called inactive. Calls of active or inactive are those of the source. Rule as the data show it, unless noted: active = inhibition above about 28%; inactive = the rest.

For orientation: inhibition means the change of the read-out against control, counted positive when it falls.

`Nc1nc2ccc(Cl)cc2cc1C(=O)NCc1ccc(Oc2ccccc2)cc1`: the inhibition in experiment [1] is 14.7%; in experiment [2] it was 54.2% (active); in experiment [3], 51.1% (active); in experiment [4] it was 45.7% (active).
As for `CCCc1cc(=O)oc2cc(OCC(=O)N3CCN(C(=O)C4COc5ccccc5O4)CC3)ccc12` (stereo unspecified), the inhibition in experiment [1] is 8.6%; in experiment [2], 63.4% (active); in experiment [3] it was 55.5% (active); in experiment [4], 3.04%.
On to `CC1(C)CC(=O)C=C(c2ccc3ncccc3c2)C1`, for which the inhibition in experiment [1] is 13.7%; in experiment [2] it was 52.2% (active); in experiment [3], 52.9% (active); in experiment [4], 14.3%.
With `COc1ccc(C2=Nn3c(nnc3-c3ccccc3OC)SC2)cc1OCC1CC1`, the inhibition in experiment [1] is 49.1% (active); in experiment [2], 60.4% (active); in experiment [3] it was 62.8% (active); in experiment [4], 24.6%.
For `Cc1c(C)c2ccc(OCC(=O)N3CC[C@@]4(O)CCCC[C@H]4C3)cc2oc1=O` the same measures were 14.5%, 39%, 25.6% and -3.1%.
`COc1ccccc1NC(=O)c1ccc(NC(=O)COC(=O)C(C)C)cc1`: the inhibition was 12.5% in experiment [1], 62.7% (active) in experiment [2], 55.7% (active) in experiment [3] and -39.4% in experiment [4].
Take `CCOc1ccc(CCNC(=O)COC(=O)c2cc(=O)[nH]c3ccccc23)cc1OCC`: the inhibition in experiment [1] was 8.79%; in experiment [2] it was 53.2% (active); in experiment [3], 53.2% (active); in experiment [4], -8.43%.
On to `CCOc1ccc(NC(=O)CN2CCN(C3c4ccccc4-c4ccccc43)CC2)cc1`, for which the inhibition in experiment [1] is 9.85%; in experiment [2], 66.5% (active); in experiment [3] it was 60.1% (active); in experiment [4], -0.77%.
Take `CC1CCC2(CC1)NC(=O)N(CC(=O)Nc1ccc3c(c1)CCC3)C2=O` (stereo unspecified): the inhibition in experiment [1] is 39.1% (active); in experiment [2], 49.1% (active); in experiment [3] it was 48.9% (active); in experiment [4], 12.8%.
